# Assay outcomes deposited in PubChem by National Center for Advancing Translational Sciences (NCATS).
# In the library only some 2.3% were active in any assay of this set; here they are far more common.
# Rango-impB inh: qHTS Assay for Inhibitors of Rango (Ran-regulated importin-beta cargo) - Importin beta complex formation. AID 540263, 2011. Importin subunit beta-1 (Homo sapiens), Q14974. 0.031% of 340,000 active. Potency, µM (titrated, usually from 92.2 µM), for the others: at the top dose inhibition of complex formation. Rango CFP/YFP FRET sensor + importin beta, 45 min; calls by dose curve;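 further: 0% = DMSO wells and 100% = buffer wells lacking importin beta; nearly all actives have a fitted effect of over 15% in size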
# Target sequence (Q14974 whole entry, looked up): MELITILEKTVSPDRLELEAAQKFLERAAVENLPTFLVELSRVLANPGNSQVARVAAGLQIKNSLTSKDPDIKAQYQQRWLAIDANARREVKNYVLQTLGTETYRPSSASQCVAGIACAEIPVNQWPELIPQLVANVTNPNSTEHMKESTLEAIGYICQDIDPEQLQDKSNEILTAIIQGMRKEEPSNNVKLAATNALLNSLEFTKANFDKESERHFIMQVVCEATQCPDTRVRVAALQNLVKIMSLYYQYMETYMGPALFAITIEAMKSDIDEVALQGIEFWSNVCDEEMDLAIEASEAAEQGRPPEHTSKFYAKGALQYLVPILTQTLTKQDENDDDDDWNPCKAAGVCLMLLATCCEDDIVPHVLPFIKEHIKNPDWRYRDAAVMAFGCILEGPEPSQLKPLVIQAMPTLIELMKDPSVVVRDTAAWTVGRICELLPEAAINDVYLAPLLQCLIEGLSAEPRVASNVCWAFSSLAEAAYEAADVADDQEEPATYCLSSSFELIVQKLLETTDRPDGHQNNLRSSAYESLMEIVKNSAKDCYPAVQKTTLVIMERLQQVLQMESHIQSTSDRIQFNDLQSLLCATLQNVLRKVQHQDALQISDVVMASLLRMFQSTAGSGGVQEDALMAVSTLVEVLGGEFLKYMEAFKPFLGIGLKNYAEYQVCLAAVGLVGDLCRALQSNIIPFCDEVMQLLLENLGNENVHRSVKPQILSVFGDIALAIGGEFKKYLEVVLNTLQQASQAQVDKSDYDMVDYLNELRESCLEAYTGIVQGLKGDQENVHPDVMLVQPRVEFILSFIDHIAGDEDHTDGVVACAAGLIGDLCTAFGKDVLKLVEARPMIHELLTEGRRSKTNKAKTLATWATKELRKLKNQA
#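 Inhibition scored from the CFP 486 nm/YFP 530 nm FRET ratio 45 min after adding 0.125 microM importin beta to 50 nM Rango biosensor preincubated 5 min with compound (room temperature, PBS with DTT, Tween-20, BSA). No-importin wells as positive control.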
# Nrf2 inh: Nrf2 qHTS screen for inhibitors; 2.1% of 360,000 active; Potency, µM (highest dose often 46 µM), inactives show at the top dose activity change, negative = inhibition, most hits filed as inhibitors; AID 504444, 2011; A549 ARE-Fluc reporter, luciferase luminescence, 18-24 h; further: on the % scale 0 is the no-effect control and ±100 the full control effect; nearly all actives have a fitted effect of over 60% in size
#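 In this cell-based qHTS, ARE-driven firefly luciferase in A549 cells reports Nrf2 activity; the luminescent signal after BugLite lysis is the measured value, with a prior CellTiter-Fluor read for cell health.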
# Nrf2 ARE act: qHTS of Nrf2 Activators; AREc32 ARE-luciferase reporter (MCF7-derived line), luminescence, 24 h; Potency, µM (highest dose often 46.1 µM), without a hit: at the top dose activation, hits mostly activators; 0.31% of 410,000 active; further: % of control where 0% means no effect; nearly all actives have a fitted effect of over 65% in size
#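 Quantitative high-throughput format: AREc32 reporter cells, 1000 per well, received compound by pin transfer and were incubated 24 hr at 37 deg C, 5% CO2, before Steady-Glo luminescence detection.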
# Rango release inh: qHTS Assay for Inhibitors of RanGTP induced Rango (Ran-regulated importin-beta cargo) - Importin beta complex dissociation; Potency, µM (titrated, usually from 46.1 µM), for the others: at the highest dose activity change, negative = inhibition; Biochemical FRET Rango-importin beta, RanGTP-induced dissociation; Snurportin-1 (Homo sapiens) + GTP-binding nuclear protein Ran (Homo sapiens) + Importin …; 0.071% of 340,000 active; calls by dose curve; further: % of control where 0% means no effect; nearly all actives have a fitted effect of over 45% in size
#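 Recombinant Rango FRET biosensor (EYFP–snurportin 1 IBB–cerulean CFP10) at 0.1 uM premixed with 0.25 uM importin beta in PBS, 1 mM DTT, 0.02% Tween-20, 0.1% BSA. Compound added 5 min; RanGTP-RCC1 (0.6 uM Ran, 2 mM GTP, 0.2 uM RCC1) then triggers release, read at 45 min.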
# A549 viability: Nrf2 qHTS screen for inhibitors: counterscreen for cytotoxicity; A549 ARE-Fluc cells, CellTiter-Fluor viability, 18-24 h; Potency, µM (top dose mostly 46 µM), for inactives: top-dose activity change, negative = cytotoxicity, hits mostly inhibitors; 0.16% of 390,000 active; AID 504648, 2011; further: on the % scale 0 is the no-effect control and ±100 the full control effect
#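 A549 ARE-Fluc cells in 5% FBS OPTI-MEM, 5000 cells/well, rested 2 h then exposed to compounds in concentration-response for 18-24 h at 37 °C. Viability by CellTiter-Fluor fluorescence (Ex 405/Em 525) after 30 min; luciferase luminescence (BugLite, 15 min, RT) read afterwards.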
# Active calls of the source: *; ? = inconclusive; nt = not tested or not shown; [ ] = dose if it differs, or a comment. Unless noted, the call rests on the fitted dose curve; in most records, active means well fitted curve in the direction sought with a large enough effect; inconclusive means small, poorly fitted or top-dose-only effect, or another doubt; inactive means no such curve, though single readings can be large; an effect the other way counts as inactive or inconclusive. Potency means the concentration at half of the fitted maximal effect.
SMILES,Rango-impB inh,Nrf2 inh,Nrf2 ARE act,Rango release inh,A549 viability
CC(=O)Nc1ccc(NC(=O)COc2ccc(-c3ccc(C#N)cc3)cc2)cc1,-1.5%,8.6%,0.1%,0.7%,1.2%
CCC(=O)N(CCC(Cc1ccccc1)c1ccco1)Cc1ccco1 (centres undefined),2.0%,16.4µM*,4.0%,-6.2%,-17.7%
O=C(Nc1ccn(CCOC(=O)c2ccccc2)c(=O)n1)c1ccccc1,nt,nt,6.7%,nt,nt
CCN(Cc1ccccc1)S(=O)(=O)c1ccc(C(=O)N(CCCN(C)C)c2nc3c(C)c(C)ccc3s2)cc1,4.5%,18.4µM*,1.3%,7.4%,?
CCOc1ccc(CCN2C(=S)N([C@@H](Cc3ccc(O)cc3)CN3CCC[C@@H]3CN3C(=S)NC[C@@H]3CC(C)C)C[C@@H]2Cc2ccc(O)cc2)cc1,nt,nt,-1.2%,nt,nt
Cc1ccc(/C(=N\O)c2oc3c(C)c4oc(=O)cc(C)c4cc3c2C)cc1,0.7%,23.1µM*,0.0%,-0.5%,?
Cc1csc(NC(=O)c2cc(C)nc3ccccc23)n1,1.4%,-21.4%,18.1%,-6.0%,4.7%
CCn1c(=O)c2c(nc(SCC(=O)Nc3ccccc3)n2C)n(C)c1=O,0.9%,2.8%,0.2%,6.5%,-0.4%
CNc1ccc(Br)cc(C(=O)/C=C/c2cccc(OC)c2OC)c1=O,4.1%,2.1%,-0.2%,5.7%,-6.6%
OCCC1CN(Cc2cccc(-n3cccn3)c2)CCN1Cc1ccccc1 (centres undefined),-2.2%,-10.8%,-0.1%,5.0%,-8.8%
CCCCC(=O)NC(c1ccccc1OC)c1ccc2cccnc2c1O (centres undefined),5.0%,20.6µM*,-0.2%,1.4%,-25.1%
O=C(CCCOc1ccccc1)Nc1cccnc1,-0.8%,10.8%,-0.7%,-11.1%,3.8%
CN(C)c1ccc(C(=O)N/N=C/c2cc(Br)cc(Br)c2O)cc1,?,13µM*,-0.8%,?,-12.5%
COc1ccc(S(=O)(=O)N2CCN(c3ccc(F)cc3)CC2)cc1OC,-5.0%,5.9%,-1.2%,18.5%,19.0%
O=C(Nc1cccc(-c2nn3c(=O)cc(N4CCNCC4)nc3s2)c1)c1ccncc1,nt,1.4%,nt,nt,-5.1%
O=C(Nc1ccc(F)cc1)c1ccc(NC(=O)C2CCCO2)cc1 (centres undefined),-1.9%,-5.4%,2.2%,0.8%,-1.7%
Cc1ccc(NC(=O)/C(=C/c2cccc([N+](=O)[O-])c2)NC(=O)C2CCCCC2)c(C)c1,-1.5%,9.2µM*,-0.9%,3.2%,-19.9%
Cc1cccc(NC(=O)CN(CCc2ccccc2)S(C)(=O)=O)c1,0.4%,4.1%,2.9%,-6.2%,7.4%
CCn1c2ccccc2c2cc(NC(=O)COC(=O)c3cc(OC)c(OC)cc3OC)ccc21,0.6%,16.4µM*,0.3%,-7.9%,-6.4%
COc1cccc(NC(=O)c2oc3ccccc3c2NC(=O)c2cc3ccccc3o2)c1,nt,4.3%,3.8%,nt,2.9%
N#Cc1nc(NCC(F)F)c2ncn(-c3cccc(Cl)c3)c2n1,nt,20.6µM*,nt,nt,?
CCN(CC)c1ccc(NC(=O)c2cnc3ccccn3c2=O)c(C)c1,1.9%,2.91µM*,0.2%,0.5%,-19.4%
CCn1c(=O)c(C(=O)CN2CCCc3ccccc32)c(N)n(Cc2ccccc2)c1=O,?,16.4µM*,2.0%,-20.0%,-3.4%
COc1cc(/C=C/C(=O)Nc2cccc(S(=O)(=O)N3CCOCC3)c2)ccc1OCC#N,-4.4%,14.6µM*,0.3%,-15.6%,-8.8%
COC(=O)c1ccccc1-c1ccc(/C=N/NC(=O)c2cc3ccccc3o2)o1,?,-26.4%,0.3%,-3.6%,0.1%
SMILES,Rango-impB inh,Nrf2 inh,Nrf2 ARE act,Rango release inh,A549 viability
C#CCOCCOCCOCCNc1nc(N2CCN(C(=O)[C@H](CC(N)=O)n3cc(C(N)[C@H](C)CC)nn3)CC2)nc(N2CCN(C(=O)[C@H](CC(N)=O)n3cc(C(N)[C@@H](C)CC)nn3)CC2)n1 (some centres undefined),-2.7%,9.2%,-0.9%,-6.8%,-7.5%
COc1ccc(S(=O)(=O)NC2CC(=O)N(c3ccc4c(c3)OCCO4)C2)cc1 (centres undefined),-1.0%,1.1%,0.0%,-6.6%,-12.3%
Cc1cc(NC(=O)Nc2cc(Cl)sc2Cl)no1,3.3%,-24.1%,3.16µM*,6.1%,1.7%
O=C(/C=C/c1ccco1)Nc1cccc(S(=O)(=O)N2CCOCC2)c1,-6.9%,0.6%,5.62µM*,14.2%,4.0%
NC(=O)c1ccccc1N/C=C/C(=O)c1ccco1,?,?,?,?,-4.8%
O=c1[nH]c(CSc2nc3ccccc3[nH]2)nc2c1cnn2-c1ccccc1,-2.1%,14.6µM*,-0.2%,-5.1%,-23.7%
CCOC(=O)N1CCC(NS(=O)(=O)c2ccc(NC(C)=O)c(Cl)c2)CC1,-3.1%,11.6µM*,-0.7%,-3.1%,0.8%
S=C(Nc1ccccc1)Nc1ccc(OCc2ccc(Cl)cc2Cl)cc1,-0.2%,18.4µM*,-2.3%,-1.8%,3.3%
CN(C)C(=O)c1ccc(NC(=O)c2cc(-c3ccco3)nc3ccccc23)cc1,?,9.7%,11.2µM*,1.5%,-3.8%
COC(=O)c1ccsc1NC(=O)CSc1nnnn1-c1ccccc1SC,-0.2%,20.6µM*,3.7%,-2.8%,-19.7%
COc1ccc(C(=O)Nc2cc(-c3ccccc3)nn2-c2ccccc2F)cc1,-1.8%,?,6.3%,6.6%,-2.6%
CCOc1ncccc1C(=O)Nc1ccc(Cl)c(S(=O)(=O)N2CCCC2)c1,6.4%,18.4µM*,0.0%,-7.6%,-7.2%
COc1ccc(-c2csc3nc(-c4ccccc4C)oc(=O)c23)cc1OC,nt,5.1%,-0.2%,nt,1.9%
COc1ccccc1-c1nnc(NC(=O)c2ccc(S(=O)(=O)N3CCOCC3)cc2)o1,2.9%,?,-0.6%,14.0%,-10.1%
O=C(Nc1nc(Nc2cc(F)cc(F)c2)nc(NC2CCCC2)n1)OCc1ccccc1,nt,10.2%,nt,nt,1.2%
CC1(C)CC(=O)c2cc(N=C/C(C(=O)c3ccccc3)=C(\O)c3ccccc3)c(=O)oc2C1,0.2%,11.4%,11.2µM*,-8.7%,1.7%
Cc1ccc(/C=N\NC(=O)c2ccc3c(c2)OCO3)o1,0.2%,0.6%,-0.1%,?,2.6%
COc1ccc(-c2cncnc2N)cc1OC,nt,nt,-0.9%,nt,nt
O=C1C(=Cc2cccc(F)c2)Cc2ccccc21,nt,nt,10µM*,nt,nt
